Test results published in PubChem BioAssay (NCI).
The panel holds about 83,000 compounds, 20% with a hit somewhere; the sample as a whole holds those more often.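 How to read the values: 0–100, growth inhibition (40 = 60% inhibited); 0, no net growth; -100 to 0, cell death (-40 = 40% of starting cells died; -100 = all dead).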 Activity calls are given as the source filed them. The calls were made as follows: active = growth percent below 10; inactive = the rest.

Test system: HCC-2998 colon
Assay: NCI-60 one-dose screen, 48 h (100 = growth as untreated, 0 = no growth, -100 = all killed)
Conditions: 10 µM unless noted

SMILES	growth
Cc1cc(=O)n(C(=O)Nc2ccccc2Cl)c2cc(O)ccc12	98.5% (inactive)
Cn1cc(-c2nonc2-c2cn(C)c3ccccc23)c2ccccc21	51.2% (inactive)
COc1ccc(C(C)=O)cc1S(=O)(=O)Nc1c(N)nc(SC)[nH]c1=O	99% (inactive)
O=C(/C=C(/C=C/c1ccc2[nH]ccc2c1)OB(F)F)/C=C/c1ccc2[nH]ccc2c1	-88.3% (active)
NC(=O)C(=O)c1ccccc1NC=O	107% (inactive)
O=S(=O)(Nc1cc(F)cc(Cl)c1)c1ccc(-c2cnc(C3CC3)o2)cc1	54.9% (inactive)
COc1ccc(NC2=C(I)C(=O)c3ncccc3C2=O)cc1	47.6% (inactive)
COc1cc2ncnc(Nc3ccc(F)c(Cl)c3)c2cc1OCC(=O)N1CCN(c2ccccc2)CC1	97.8% (inactive)
N#Cc1nc(-c2ccccc2)oc1S(=O)(=O)N1CCN(c2ccccc2)CC1	102% (inactive)
COc1ccc2cc1Oc1ccc(cc1)C[C@H]1c3c(cc4c(c3Oc3cc5c(cc3OC)CCN(C)[C@@H]5C2)OCO4)CCN1C	59.9% (inactive)
Nc1cnc(C(=O)NNc2nc3cc(F)ccc3n3cccc23)cn1	48.4% (inactive)
Cc1ccc(-c2nc([P+](c3ccccc3)(c3ccccc3)c3ccccc3)c(S(=O)(=O)c3ccc(C)cc3)o2)cc1	38.3% (inactive)
Cc1cccc(/C=C/c2c(C(=O)/C=C/c3ccccc3)c(C)nc3ccccc23)c1	-84.5% (active)
Cc1c2cnccc2c(C)c2c1c1cc(C#N)ccc1n2C	-68.7% (active)
COc1ccc(C(=O)/C=C/c2c(C(F)(F)F)nc3ccccn23)cc1OC	-9.15% (active)
O=C1NC(=O)C(Cc2ccc(OCc3ccc(-c4ccc(Cl)cc4Cl)cc3)cc2)S1 (stereo not given)	60.8% (inactive)
CSc1oc(C)nc1[P+](c1ccccc1)(c1ccccc1)c1ccccc1	42.8% (inactive)
COc1cc2cc(NCc3cccc(Cl)c3)nc(C)c2cc1OC	38.9% (inactive)
NS(=O)(=O)c1ccc(N=Nc2c(O)n(Cc3ccccc3)c3ccc(Cl)cc23)cc1	101% (inactive)
COc1cc(NS(=O)(=O)c2ccc(-c3cnc(C4CC4)o3)cc2)ccc1F	38.4% (inactive)
O=S(=O)(Nc1ccc(Cl)c(C(F)(F)F)c1)c1ccc(-c2cnc(C3CC3)o2)cc1	25.1% (inactive)
O=C(N/N=C/c1ccc(Cl)cc1)c1[nH]c2ccc(Cl)cc2c1-c1ccccc1	26.4% (inactive)
O=C(/C=C/c1cccs1)Nc1ncc(Cc2ccccc2F)s1	44.4% (inactive)
C=CCc1c(O)c(C(=O)/C=C/c2ccccc2)c(OC)c2ccoc12	50.4% (inactive)
O=S(=O)(Nc1cc(Cl)ccc1Cl)c1ccc(-c2cnc(C3CC3)o2)cc1	67.4% (inactive)
CN(C)c1ccc(C(=O)OCCCCCCl)cc1	98.4% (inactive)

Test system: KM12 colon
Assay: as above
Conditions: 10 µM unless noted

SMILES	growth
COc1cc(-c2nccc3[nH]c(-c4ccc5cc[nH]c5c4)nc23)cc(OC)c1OC	3.62% (active)
COc1ccc(/C=C/C(=O)c2cccc(OCCCCOc3cccc(C(=O)/C=C/c4ccc(OC)c(OC)c4)c3)c2)cc1OC	79.1% (inactive)
CC(C)COc1nc2c(c(=O)n(C)c(=O)n2C)n1C	99.5% (inactive)
NC(=O)c1c(NC(=O)c2ccc3ccccc3c2)sc2c1CCC(=O)C2	34.9% (inactive)
C=C1C(=O)O[C@H]2[C@H]1CC/C(COC(=O)NCc1ccc(Cn3c(=O)sn(CCCCC)c3=O)cc1)=C\CC[C@@]1(C)O[C@@H]21	95.9% (inactive)
COc1cc(OC)c(/C=C/C(=O)c2c(OC)cccc2OC)c(OC)c1	8.59% (active)
COC1=CC(c2ccc[nH]2)=N/C1=C\c1[nH]c(C)c(C)c1CCC(=O)OCc1ccccc1	-20.9% (active)
CCCCCCCCCCC(CN(CC)CC)C(O)c1ccccc1 (stereo not given)	8.29% (active)
CCOC(=O)C1=C(c2ccccc2)N=C2SC=C(c3ccc(Cl)cc3)N2C1c1ccc(Br)cc1 (stereo not given)	78.1% (inactive)
O=C(COc1ccc(-c2nc3cc(Cl)c(Cl)cc3[nH]2)cc1)N=Nc1c(O)[nH]c2ccc(Cl)cc12	64.5% (inactive)
Cn1ccc(=O)c(C(=O)Nc2nsc3ccc([N+](=O)[O-])cc23)c1	65.3% (inactive)
COC(=O)[C@]1(C)CCC[C@]2(C)[C@H]3C[C@H]4C(C(C)C)=C[C@]3(CC[C@H]21)[C@@H]1C(=O)CC[C@H](OCCC#N)[C@@H]14	82% (inactive)
O=c1c2ccccc2n2cnc3ccc(Cl)c1c32	84.3% (inactive)
Cc1cc(=O)n(C(=O)Nc2ccccc2Cl)c2cc(O)ccc12	98.1% (inactive)
Cn1cc(-c2nonc2-c2cn(C)c3ccccc23)c2ccccc21	27.4% (inactive)
COc1ccc(C(C)=O)cc1S(=O)(=O)Nc1c(N)nc(SC)[nH]c1=O	96.7% (inactive)
O=C(/C=C(/C=C/c1ccc2[nH]ccc2c1)OB(F)F)/C=C/c1ccc2[nH]ccc2c1	-5.34% (active)
NC(=O)C(=O)c1ccccc1NC=O	98.6% (inactive)
O=S(=O)(Nc1cc(F)cc(Cl)c1)c1ccc(-c2cnc(C3CC3)o2)cc1	29.4% (inactive)
COc1ccc(NC2=C(I)C(=O)c3ncccc3C2=O)cc1	15.3% (inactive)

SMILES	growth
COc1cc2ncnc(Nc3ccc(F)c(Cl)c3)c2cc1OCC(=O)N1CCN(c2ccccc2)CC1	102% (inactive)
N#Cc1nc(-c2ccccc2)oc1S(=O)(=O)N1CCN(c2ccccc2)CC1	104% (inactive)
COc1ccc2cc1Oc1ccc(cc1)C[C@H]1c3c(cc4c(c3Oc3cc5c(cc3OC)CCN(C)[C@@H]5C2)OCO4)CCN1C	55.2% (inactive)
Nc1cnc(C(=O)NNc2nc3cc(F)ccc3n3cccc23)cn1	24.7% (inactive)
Cc1ccc(-c2nc([P+](c3ccccc3)(c3ccccc3)c3ccccc3)c(S(=O)(=O)c3ccc(C)cc3)o2)cc1	18.8% (inactive)
Cc1cccc(/C=C/c2c(C(=O)/C=C/c3ccccc3)c(C)nc3ccccc23)c1	-52.7% (active)
Cc1c2cnccc2c(C)c2c1c1cc(C#N)ccc1n2C	2.89% (active)
COc1ccc(C(=O)/C=C/c2c(C(F)(F)F)nc3ccccn23)cc1OC	3.34% (active)
O=C1NC(=O)C(Cc2ccc(OCc3ccc(-c4ccc(Cl)cc4Cl)cc3)cc2)S1 (stereo not given)	47.7% (inactive)
CSc1oc(C)nc1[P+](c1ccccc1)(c1ccccc1)c1ccccc1	23% (inactive)
COc1cc2cc(NCc3cccc(Cl)c3)nc(C)c2cc1OC	38.8% (inactive)
NS(=O)(=O)c1ccc(N=Nc2c(O)n(Cc3ccccc3)c3ccc(Cl)cc23)cc1	88.5% (inactive)
COc1cc(NS(=O)(=O)c2ccc(-c3cnc(C4CC4)o3)cc2)ccc1F	20.7% (inactive)
O=S(=O)(Nc1ccc(Cl)c(C(F)(F)F)c1)c1ccc(-c2cnc(C3CC3)o2)cc1	8.14% (active)
O=C(N/N=C/c1ccc(Cl)cc1)c1[nH]c2ccc(Cl)cc2c1-c1ccccc1	4.94% (active)
O=C(/C=C/c1cccs1)Nc1ncc(Cc2ccccc2F)s1	16.7% (inactive)
C=CCc1c(O)c(C(=O)/C=C/c2ccccc2)c(OC)c2ccoc12	45.2% (inactive)
O=S(=O)(Nc1cc(Cl)ccc1Cl)c1ccc(-c2cnc(C3CC3)o2)cc1	24% (inactive)
CN(C)c1ccc(C(=O)OCCCCCCl)cc1	97% (inactive)
